# Laboratory results taken from PubChem BioAssay AID1347426 (Functional Genomics Laboratory (NCATS/FGL), 2020).
# Out of some 31,000 sequences screened, about 1,400 (4.5%) were called active. The sample as a whole holds a higher share of actives than the screen did. Unmarked numbers belong to inactive results.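 How the source made its calls: active means median seed-adjusted z-score above 1 or below -1; inactive means the rest.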
# Test: Novel Modifiers of Survival Motor Neuron (SMN) Protein: Gene Identification via Genome-wide siRNA Screen;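 further: luminescence tracks full-length SMN protein made from the SMN2 reporter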
# Details: HEK293T SMN2-luciferase reporter, siRNA knockdown, 72 h; actives lie on both sides
# In short: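 Steps: spot 1 pmol siRNA, add Lipofectamine RNAiMax in serum-free DMEM, seed HEK293T SMN2–luciferase reporter cells; incubate 72 h at 37 °C; add ONE-Glo; normalize luminescence to control siRNA, log10, MAD. Candidates: |MAD| > 1.0.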
row,Sequence,median seed-adjusted z-score
1,GCAUAGGCCCAGUAACUUATT against SLC25A34,-0.256
2,UAAUCAAUCUGGAAUGUUUTT against BMP8B,0
3,AGUUCACCCUCGUACUCUATT against FURIN,0.0975
4,AGAAAUGUCUUGUAGUGAATT against SYT14L,0.2
5,CGGAGGUGACUGACAGAUATT against CAMKV,-0.193
6,GGAAAGCUCUUCGUCUGGATT against IFIT5,0
7,ACAGCCGCAUGAACAAGGATT against B3GNT7,-1.05 (active)
8,ACUCAACUCUGAUACUCCATT against DMRTC2,0
9,AGAAGAUCCGAAAGAAAUATT against GABARAP,0.418
10,AGAUUGAAAUCGACUUUGATT against BRD4,1.13 (active)
11,CGUGGGCUCUAUCUACUAUTT against PUF60,2.26 (active)
12,GAAGAAACUUGUGAACGAATT against MX1,-1.49 (active)
13,CGUGCUUUGAGUACCCGAATT against TAT,0.257
14,CCGCAGUGGAAAUACCAUATT against ANGEL1,-0.332
15,CCAUGGAUGAGACUCCGUATT against PPP1R10,1.41 (active)
16,CCAGAAACGUACACCUGAUTT against COX7B,-1.16 (active)
17,UCGAGCAACUUAUUCCAUATT against MED30,-2.06 (active)
18,CAUUGACCACUACAAGUAATT against ITFG1,-0.417
19,AUAUAUUGCUUGGAGAUGATT against STK16,0.113
20,GAUCUGUGGUUGCAAACGATT against TRMT1,-0.224
21,CCAGAGCAAAGGCUAUGAATT against ZNF350,0.133
22,GGCUACAACAUGACUCGUATT against FZD10,-0.226

row,Sequence,median seed-adjusted z-score
1,GGUGAUGACUGCUUGAUGATT against PSKH1,-2.03 (active)
2,GGCCGAAUUUAUAAAGGAATT against CHI3L1,0.145
3,CCAGUGCUGUCAGUACGAUTT against LY6G5B,-1.29 (active)
4,GUAAGCAUUUUAAUUCCAATT against CLCA3,0.424
5,GGACCUGAUUGAUGCCGUCTT against PYCR1,-0.171
6,CCCACCAUGUUACAAGACATT against POLR2G,-4.19 (active)
7,GCAAGAGUCGUUCACCAGATT against MGMT,-0.0549
8,GGUUAAUAUUGCGAAAGUATT against TXNDC1,0.458
9,CAGUUAAAGGUCAAGAUAATT against PI3,0.493
10,CCAUGUUCAUCAAAACUCUTT against ARHGAP1,-1.14 (active)
11,CAGAUACUUUAGGACUCAATT against UGT2B4,0.0707
12,GCAUGUUCCAGAUCUAUCATT against DRD5,-0.18
13,GAACUGGGCGAGUAUUACATT against SUPT5H,-4.02 (active)
14,CGAUGACUCAGAAAAGCGATT against ARHGEF10,0.22
15,CCAGUGCUCCCGAAACUGATT against KRTAP5-5,-1.07 (active)
16,CAAUCCAACUAGUAGUUCATT against SP4,-0.088
17,CGAUAUGAUUGGCCAGAGATT against GIPC3,-0.27
18,GGAGAAAGGAUCACGCUAATT against KCTD1,0
19,CCAAAGAUGUUUCAUCUGATT against PCDHGA7,0.705
20,CAGAUGACUUCAGAACCAATT against KRT33B,0.04
21,CCUCAUAAGUGUAAGAUAUTT against ZNF799,-1.02 (active)
22,UCAGUUACCUGCAUACCAATT against AEBP1,-0.0536

row,Sequence,median seed-adjusted z-score
1,AGAUCUACAUCGUGAUGAATT against CDC2L1,-1.14 (active)
2,GCAAGAUCUCUAUUGGUAUTT against ABCC4,-1.66 (active)
3,CCUCGUCCGUAGUCUCCUUTT against ADRB1,1.06 (active)
4,CAAUCGAACGUAAACAACATT against ADD3,0.0741
5,GGAUCACCAACAAUCGCAATT against PDE6A,1.25 (active)
6,AUACCUGAACAGUCCCUCATT against NOBOX,-0.426
7,GCCUUACCUGGAGAACUGATT against VPS26A,-1.55 (active)
8,GGGUCAUACGAAUACCGAUTT against VIPR2,0.706
9,GUACCUCGUAAAUCACGAATT against NFAT5,0.106
10,GGAACUGCUGCAUUAGAUATT against ITCH,0.199
11,CGAUAUGGAAAAUCCCUAUTT against ANXA10,0.0445
12,GCAUGGGAAUCAUUGUGCUTT against PPIL1,0.166
13,GACUACGCCUUGAAGCUAATT against TAF6,-1.36 (active)
14,CGAUCACUUCCUACAGUCUTT against RGR,0.217
15,CUGCUAAACUUGAACCGAATT against TM9SF2,1.09 (active)
16,GAAUUUGUUCAUUAUCGUATT against UBE3A,0.0949
17,GCAAAGACCAUAAGAUUUATT against MYST1,0
18,AGAUAACAGCAUGGAUUUATT against MMD,0.193
19,GUAUAAUCCUCAGAGCAAATT against CXXC1,-0.841
20,CCUCAGAUCUGAUGUCCAATT against VPS4A,0
21,GGGCGAGCAUUUUCGAGAATT against USP7,0.105
22,GACUACGACUGGUUCUUCATT against CSGLCA-T,0.146

row,Sequence,median seed-adjusted z-score
1,GCUUUGACCGUGUCCGAAATT against STT3A,0
2,GGAAACUCUGUUUACGUUATT against BTAF1,-1.19 (active)
3,GAAGGAGCAGGAUUACCAATT against TMED4,-0.895
4,GAAUCUAUGAGCUUCGAAATT against PSMB5,-1.37 (active)
5,CUUUGGAACAAAUACCGAATT against NXN,0.175
6,CAGGUAUAUCAAUUUUUCATT against PRICKLE3,0.0332
7,GCCUGAUAACGUAAUAACATT against ARSA,0.0938
8,CAGCAAUUCGUGGAGCUCATT against STX4,0.759
9,GUAAUACGAGGAAAUAGUATT against SNRPG,-3.09 (active)
10,GCAUGUCCCGAAAACAAGATT against KLF7,0.393
11,GGGACGAGAUGGUAAAGAATT against ATP2B2,1.37 (active)
12,GCUGUACACCGGCAUCGUATT against SLC5A5,1.01 (active)
13,GCAUAAGAGGGAAUUCACATT against TAGLN,0.0485
14,GAGGCGCACUUCAAGCAUATT against CENTA1,-0.555
15,CAAGCUCCAUUUUGAAUCATT against SRR,-0.256
16,CAUGAACAGUUUAUCGUAATT against FMR1,0.504
17,CAAGGACAACUCAAACUUATT against PRKACA,-0.137
18,CGCAAGGACAGAAAACCAATT against ASMT,-0.322
19,GGAAAUAUGCGGCUACGGATT against NADSYN1,0.217
20,GGGACAAGCUUGACAAGGUTT against TRIM62,-0.000231
21,GGGUGUAAAAUGCACGUUUTT against CLDN16,-0.868
22,CAGAAGUUCUCAGACCUAATT against ZNF721,0.404

row,Sequence,median seed-adjusted z-score
1,GGACAUUCUAGAGAAAGAATT against SUPT5H,-4.02 (active)
2,GGUUUGAAGGGUUGACUCATT against STK38L,0.079
3,GGAUAUGAGUUACAUGACATT against GALNT5,-0.279
4,GCAAGUGUUUUGAUCAAAATT against ZNF662,0.352
5,AGCAGAAGAAGUUCAAAUATT against P2RX1,0.908
6,CAAGCUCUUUGGUCAAGAATT against SNX4,-0.144
7,CUAACGUAGAGGAAGCAUUTT against RAB11B,-0.857
8,CCCUGUCCUUAGCACUCUATT against GFI1B,0.154
9,CGAUGGAGAUGUUUCGGGATT against KCNA2,-1.03 (active)
10,CAAAUCUGCUCAUCGAAAATT against MID1,-0.294
11,CCUUGUGCGUUACAGAAGATT against SCARA3,-0.05
12,CGCAAAAGGCUACCACGAATT against CD300LF,-0.264
13,GAGAAGGCCUAUUCAGACATT against ZBTB7C,0.447
14,CCAACAAACUCACCAUACATT against KREMEN1,0
15,CCACAUGACUUAUUAUGCATT against DCN,0.326
16,GGAUAUUAGUGUCGUGCAATT against ARHGEF7,0.185
17,AGCUCUUAUUAGCUGCAUATT against MS4A7,0.0794
18,CCAUGACUGUCAAUCGUCATT against GFM1,-0.0641
19,CCACAAAGACCGUCGCUUUTT against RHOBTB2,-0.139
20,GCCUGGAUGCUAAUCAAGATT against S100A12,0.346
21,ACUAGCCUGUGGAGCAAGATT against HBE1,-0.425
